Most compounds without a hit are left out; they make up all but 2.3% or so of the library.
Mcl1-Bid inh = Mcl-1/Bid binding inhibitors, primary screen, biochemical, TR-FRET, 1536-well | Induced myeloid leukemia cell differentiation protein Mcl-1 (Homo sapiens), Q07820 | TR-FRET Mcl-1/Bid-Dy647 peptide binding | inhibition, % at 21.7 µM | hit rate 0.97% among 220,000;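 active = compounds that cut the binding signal by more than half at the single screening dose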;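 also: His-tagged Mcl-1 with europium anti-His antibody binding Bid BH3 peptide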
Target sequence (Q07820 whole entry, looked up): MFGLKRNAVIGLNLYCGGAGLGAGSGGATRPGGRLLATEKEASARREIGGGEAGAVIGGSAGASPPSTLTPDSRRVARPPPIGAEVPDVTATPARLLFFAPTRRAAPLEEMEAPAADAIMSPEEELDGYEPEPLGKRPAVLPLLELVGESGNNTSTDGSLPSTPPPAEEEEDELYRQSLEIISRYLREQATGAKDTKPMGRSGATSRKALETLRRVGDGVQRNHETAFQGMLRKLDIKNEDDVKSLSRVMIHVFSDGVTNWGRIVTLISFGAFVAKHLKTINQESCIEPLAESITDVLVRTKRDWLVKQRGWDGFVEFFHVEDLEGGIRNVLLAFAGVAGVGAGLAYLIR
BCLXL inh = inhibitors of human Bcl-xL, primary screen, biochemical, fluorescence polarization, HTS; hit rate 0.7% among 320,000; inhibition, % at 10.9 µM; Bcl-2-like protein 1 (Homo sapiens), Q07817; AID 2129, 2009; GST-Bcl-xL / FITC-Bim BH3 peptide fluorescence polarization;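 active = inhibition above the mean of all tested compounds plus 3 SD, cutoff set per campaign, cut at about 30% in these data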;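 also: inhibitors lower millipolarization by displacing the labeled peptide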
Target sequence (Q07817 whole entry, looked up): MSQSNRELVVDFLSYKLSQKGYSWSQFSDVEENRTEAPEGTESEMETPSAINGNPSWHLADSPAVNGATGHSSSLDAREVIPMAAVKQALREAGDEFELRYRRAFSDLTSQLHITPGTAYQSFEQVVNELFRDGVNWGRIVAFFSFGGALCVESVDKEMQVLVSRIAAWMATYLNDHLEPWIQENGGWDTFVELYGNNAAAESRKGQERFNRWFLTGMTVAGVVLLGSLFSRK
Mcl1 Noxa PPI = Mcl-1/Noxa binding inhibitors, primary screen, biochemical, TR-FRET, 1536-well. Induced myeloid leukemia cell differentiation protein Mcl-1 (Homo sapiens), Q07820. TR-FRET Mcl-1/Noxa peptide binding, 2 h. inhibition, % at 21.7 µM. hit rate 1.5% among 220,000;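 active = compounds that cut the protein-peptide binding signal by more than 50% relative to plate controls in a single-dose test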;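 also: His-tagged Mcl-1 with rhodamine Noxa BH3 peptide and terbium anti-His antibody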
GLD-1 TGE inh = GLD-1/TGE RNA complex disruptors, primary screen, biochemical, fluorescence polarization | Female germline-specific tumor suppressor gld-1 (Caenorhabditis elegans), Q17339 | purified GLD-1 + fluorescein TGE RNA | inhibition, % at 5.96 µM | hit rate 0.44% among 320,000;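 active = percent inhibition above a per-plate cutoff, the plate mean of test compounds plus 3 SD, cut at about 30% in these data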
Mcl-1 Bim block = inhibitors of Bim peptide binding to Mcl-1, primary screen, biochemical, bead-based flow cytometry, multiplex; inhibition, % at 10 µM; Induced myeloid leukemia cell differentiation protein Mcl-1 (Homo sapiens), Q07820; Bim peptide-Mcl-1 binding; hit rate 0.1% among 190,000; in the data active = inhibition above about 40%
MCL1-BIM inh = inhibitors of MCL1 binding to BIM-BH3, primary screen, biochemical, fluorescence polarization; GST-MCL1 / FITC-Bim-BH3 fluorescence polarization; hit rate 0.68% among 320,000; inhibition, % at 10.9 µM;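 active = inhibition above the mean inhibition of all tested compounds plus 3 SD, set per campaign, cut at about 40% in these data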;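 also: higher means more loss of mP so more displacement of Bim peptide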
Numbers stand for hits; i = inactive; nt = no result given.

SMILES	Mcl1-Bid inh	BCLXL inh	Mcl1 Noxa PPI	GLD-1 TGE inh	Mcl-1 Bim block	MCL1-BIM inh
O=C(CN1C(=O)/C(=C2\SC(=S)N(C3CCS(=O)(=O)C3)C2=O)c2ccccc21)Nc1ccccc1 (centres undefined)	99	i	121	i	i	i
c1ccc(Nc2c(-c3ccco3)nc3ccccn23)cc1	i	i	i	i	i	i
O=C(O)/C=C\C(=O)N1CCc2ccccc21	94	i	i	i	i	i
CCn1c(N2CCN(C(=O)c3ccco3)CC2)nc2ccccc21	nt	i	nt	i	nt	i
CCN(CC(=O)NC1CCS(=O)(=O)C1)S(=O)(=O)c1cccc(C(C)=O)c1 (centres undefined)	i	i	i	i	i	i
O=C(CCc1nc(-c2ccc(F)cc2)no1)Nc1cccc(C(=O)NC2CC2)c1	nt	nt	nt	i	nt	nt
CC(=O)Nc1ccc(NC(=S)NC(=O)/C=C/c2ccc(Cl)cc2)cc1	i	i	i	i	i	i
COc1cc(OC)c([N+](=O)[O-])cc1/C=N/NC(=O)c1ccncc1	i	i	71.5	i	i	i
c1ccc(-c2nc(-c3ccco3)n3ccccc23)cc1	i	65	i	i	i	45
Cc1cccn2c(=O)c(/C=C(\C#N)S(=O)(=O)c3ccccc3)c(N3CCN(Cc4ccccc4)CC3)nc12	nt	31	nt	i	nt	i
CC(NC(=O)NC1CCCCC1)C(c1cccs1)N1CCN(c2ccccc2)CC1 (centres undefined)	92	i	i	i	i	i
COc1ccccc1NS(=O)(=O)c1ccc(C(=O)OCC(=O)NCc2ccco2)cc1	i	i	54.9	i	i	i
CC(=O)N1CC(=O)N=C1SCC(=O)Nc1nc(-c2ccccc2)c(-c2ccccc2)s1	i	i	i	i	i	i
O=C(CNC(=O)Cc1ccccc1)N=Nc1c(O)[nH]c2ccccc12	nt	i	nt	i	nt	i
CC1SC(C)C(=O)N(CC(=O)Nc2ccc3c(c2)OCO3)C1=O (centres undefined)	i	i	i	i	i	i
Cc1cc(C)cc(OCC(=O)Nc2ccc(N3CCCC3)cc2)c1	i	i	67	i	i	i
COC(=O)c1cc(Br)ccc1NC(=O)Nc1ccccc1	i	i	73	i	i	i
Cc1ccc(Nc2nc(CSc3nnc(-c4ccc(F)cc4)n3C)cs2)cc1	i	i	i	i	i	i
COc1ccc(CC(=O)OCN2C(=O)c3ccccc3C2=O)cc1OC	nt	i	nt	i	nt	i
C=C(C)C(=O)N1CC2(CC(c3cccc(NC(=O)/C=C\C=C/C)c3)=NO2)C[C@H]1C(N)=O (some centres undefined)	i	i	i	i	nt	i
CCCCC(=Nc1ccc(N)cc1)C1=C(O)C(C(=O)OC)C(C)(C)CC1=O (centres undefined)	i	32	i	i	i	i
CCc1nnc(NS(=O)(=O)c2ccc(NC(=S)NC(=O)/C=C/c3ccccc3)cc2)s1	i	i	58	i	i	i
Cc1nn(-c2ccccc2)c(C)c1/C=N/NC(=O)CSc1nc2ccccc2c(=O)n1-c1ccc(Br)cc1	i	i	i	i	i	i
CCN1/C(=C/c2ccc3cc(C)ccc3[n+]2CC)Sc2cc(C)c(C)cc21	i	nt	i	nt	i	nt
CC(C)c1cccc(OCCN2CCCC2)c1	nt	i	nt	i	nt	i
SMILES	Mcl1-Bid inh	BCLXL inh	Mcl1 Noxa PPI	GLD-1 TGE inh	Mcl-1 Bim block	MCL1-BIM inh
COCCCC1CCN(Cc2nc(-c3ccccc3)no2)CC1	i	i	i	i	i	i
COc1ccc(C2(NC(C)=O)CCN(C(=O)c3ccco3)CC2)cc1	i	i	i	i	40	i
Cc1cc(NC2C3CC4CC(C3)CC2C4)n2nnnc2n1 (centres undefined)	75.7	i	i	i	i	i
O=c1ccnc(SCCc2ccc([N+](=O)[O-])cc2)[nH]1	nt	i	nt	i	nt	i
Cc1cc2cc(NC(=O)c3ccco3)ccc2[nH]1	i	i	i	i	i	i
COc1ccc(CN2C(=O)c3cccnc3C2O)cc1 (centres undefined)	92	i	i	i	i	i
CNC(=O)c1sc(-c2ccccn2)nc1C	i	i	i	i	59	i
CCC(C)c1ccccc1NC(=O)C(C)OC(=O)c1ccco1 (centres undefined)	nt	i	nt	i	nt	i
COc1ccccc1N1CCN(CC(=O)c2c(C)[nH]c3ccccc23)CC1	76	i	i	i	i	i
O=C1CCCc2oc3c(cc(NS(=O)(=O)c4ccc5c6c(cccc46)C(=O)N5)c4ccccc43)c21	i	i	61.3	i	nt	i
Cc1nc(C)c(NC(=O)N2CCc3ccccc32)cc1NC(=O)N1CCc2ccccc21	i	i	i	i	i	i
COc1ccc(C(c2nnnn2C(C)C)N2CCN(C(=O)c3ccco3)CC2)cc1 (centres undefined)	nt	i	nt	i	nt	i
COC(=O)CCCNC(=O)c1ccc(OS(=O)(=O)c2cc([N+](=O)[O-])ccc2C)cc1	nt	i	nt	i	nt	i
C/C(=C\c1ccco1)C1C(C#N)=C(N)Oc2n[nH]c(-c3ccc(C)cc3)c21 (centres undefined)	i	i	i	i	i	i
Cc1nc(-c2cccs2)ccc1C(=O)O	i	i	i	i	i	i
NS(=O)(=O)c1ccc(CCNC(=O)c2cc(-c3ccccn3)nc3ccc(Br)cc23)cc1	i	i	i	i	i	i
O=C(c1ccco1)N1CCN(c2nc3ccccc3n3nnnc23)CC1	i	41	i	i	i	i
Cc1cc(C(=O)N/N=C/c2ccco2)n[nH]1	i	i	i	i	i	i
c1ccc2[nH]c(-c3ccncc3)nc2c1	i	i	i	i	i	i
COc1ccccc1OCCOc1ccc(/C=C2/C(=N)N3OC(C)=CC3=NC2=O)cc1OC	84	i	i	i	i	i
COc1cc(CNc2ccc(O)cc2)cc(Br)c1OCc1ccccc1F	95	i	i	i	i	i
O=C(O)CC(SCc1ccc(C(=O)O)o1)C(=O)O (centres undefined)	53	i	i	i	i	i
COC(=O)c1c(NC(=O)C2CC2)sc2c1CCN(C(C)=O)C2	i	i	i	i	i	i
Cc1ccc(NC(=O)CNCCCN2CCOCC2)cc1S(=O)(=O)N1CCCCC1	51.4	i	i	i	nt	i
CCCNC(=O)c1ccc(N2CCC3(CC2)CC(c2ccccc2)=NO3)c(NC(=O)c2cccc(C)c2)c1	nt	i	nt	i	nt	i
Cc1nn(CCO)c(N)c1C1(O)C(=O)Nc2c(Cl)cc(Cl)cc21 (centres undefined)	i	i	i	i	i	i
COc1ccc(C(C)=O)cc1COc1ccc(Cl)cc1Cl	92	i	i	i	nt	i
